NPC1 prom act: qHTS Assay for NPC1 Promoter Activators | Huh7 NPC1 promoter luciferase reporter, 24 h | Potency, µM (top dose mostly 9.22 µM), for inactives: top-dose activation, usual class: activators | actives 2.4% (n = 320,000) | AID 485313, 2010; also: % of control where 0% means no effect; nearly all actives have a fitted effect of over 60% in size
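NPC1 promoter–luciferase Huh7 cells; 24 h compound; luminescence.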
SMN2 splice enh: qHTS Assay for Enhancers of SMN2 Splice Variant Expression; HEK293 SMN2-luciferase splicing reporter, luminescence, 30-36 h; actives 2.8% (n = 210,000); Potency, µM (top dose mostly 46.1 µM), for the others: at the highest dose activity change, positive = activation, hits mostly activators; also: % of control where 0% means no effect; nearly all actives have a fitted effect of over 55% in size
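qHTS luciferase splicing reporter: luminescence rises when SMN2 exon 7 is included in transfected HEK293 cells. Compound exposure lasted 30-36 h at 37C, with 4.5 mM final sodium butyrate as control, followed by a ONE-Glo read.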
ELG1 genotoxic: qHTS screen for small molecules that induce genotoxicity in human embryonic kidney (HEK293T) cells expressing luciferase-tagged ELG1; HEK293T ELG1-luciferase reporter, luminescence, 16 h; Potency, µM (highest dose often 46 µM), for inactives: at the highest dose activity change, positive = activation, hits mostly activators; actives 1.3% (n = 330,000); AID 504466, 2011; also: % of control where 0% means no effect; nearly all actives have a fitted effect of over 60% in size
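DMSO vehicle served as control against compound-treated ELG1-luciferase HEK293T cells; exposure lasted 16 hr at 37 °C and 5% CO2, followed by ONE-Glo luminescence detection after 30 min.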
FLuc modulator: qHTS profiling assay for firefly luciferase inhibitor/activator using purifed enzyme and Km concentrations of substrates (counterscreen for miR-21 project); Luciferin 4-monooxygenase (Photinus pyralis), P08659; actives 6.9% (n = 360,000); AID 588342, 2011; purified FLuc, Km substrates, luminescence inhibition; Potency, µM (series often up to 57.5 µM), inactives show at the top dose activity change, negative = inhibition, usual class: inhibitors;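 also: plate controls were vehicle for no effect and reference inhibitor for full effect; nearly all actives have a fitted effect of over 55% in size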
Target sequence (P08659 whole entry, looked up): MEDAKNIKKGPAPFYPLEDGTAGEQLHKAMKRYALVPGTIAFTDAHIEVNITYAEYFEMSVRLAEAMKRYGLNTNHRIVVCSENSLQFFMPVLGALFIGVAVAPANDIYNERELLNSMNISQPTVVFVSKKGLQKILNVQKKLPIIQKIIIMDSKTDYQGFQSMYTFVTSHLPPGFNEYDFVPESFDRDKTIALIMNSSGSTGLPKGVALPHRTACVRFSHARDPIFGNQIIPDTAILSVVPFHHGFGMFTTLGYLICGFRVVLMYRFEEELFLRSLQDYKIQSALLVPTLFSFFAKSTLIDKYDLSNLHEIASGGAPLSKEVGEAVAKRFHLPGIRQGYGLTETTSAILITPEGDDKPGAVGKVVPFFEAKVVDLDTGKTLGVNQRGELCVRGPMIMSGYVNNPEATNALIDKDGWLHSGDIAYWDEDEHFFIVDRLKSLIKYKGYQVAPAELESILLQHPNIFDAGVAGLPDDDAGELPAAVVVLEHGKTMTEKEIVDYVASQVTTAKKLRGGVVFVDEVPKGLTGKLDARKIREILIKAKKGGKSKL
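Biochemical qHTS of compounds, final roughly 60 µM downward over six points, against 10 nM purified firefly luciferase using Km concentrations of substrates (10 uM D-luciferin, 10 uM ATP) in Tris acetate pH 7.5 buffer; luminescence output.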
Rab9 promoter act: qHTS Assay for Rab9 Promoter Activators. AID 485297, 2010. Huh7 Rab9 promoter-luciferase reporter, luminescence, 24 h. Potency, µM (series often up to 9.22 µM), for the others: top-dose activation, negative = inhibition, usual class: activators. actives 2.8% (n = 320,000); also: % of control where 0% means no effect; nearly all actives have a fitted effect of over 60% in size
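Huh7 reporter line, Rab9 promoter upstream of luciferase. Compound exposure 24 h at 37 °C in reduced-serum medium with 10% FBS. Read-out: luminescence.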
Luc counter: Counterscreen for Luciferase (Kinase-Glo TM) Inhibition; Kinase-Glo luciferase, ATP luminescence, 8 min; Potency, µM (highest dose often 38.3 µM), without a hit: at the highest dose activity change, negative = inhibition, most hits filed as inhibitors; actives 0.28% (n = 200,000); AID 1379, 2008; also: % is scaled to controls: 0 for no effect and ±100 for the full control effect; nearly all actives have a fitted effect of over 60% in size
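Compound is pinned into ATP-containing buffer (10 uM ATP, imidazole pH 7.2, 7 mM MgCl2). Kinase-Glo luciferase reagent is then added. Light output is recorded following an 8-min room-temperature incubation.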
* = called active by the depositor; ? = inconclusive; . = no result shown. This is a sample that favours compounds with a hit; in the whole collection about 7.4% have one here. Calls follow the shape of the dose curve; as a rule, active = well fitted curve in the direction sought with a large enough effect; inconclusive = small, poorly fitted or top-dose-only effect, or another doubt; inactive = no such curve, though single readings can be large; an effect the other way counts as inactive or inconclusive. Potency is read from the fitted curve at half-maximal effect.

SMILES	NPC1 prom act	SMN2 splice enh	ELG1 genotoxic	FLuc modulator	Rab9 promoter act	Luc counter
Cc1ccc(-c2cc(C(=O)N/N=C/c3ccccc3O)n[nH]2)o1	2.5%	.	?	?	-1.2%	.
Cn1cnnc1SCC(=O)Nc1ccc2nc(SCc3ccccc3)sc2c1	3.55µM*	-8.5%	?	10.7µM*	?	1.8%
COc1ccc(NC(=O)Cn2c(=O)n(-c3cccc(C(F)(F)F)c3)c(=O)c3sccc32)cc1	.	-18.1%	.	-1.4%	.	.
CCCCN1C(C)=CC(=C2C(=O)c3ccccc3C2=O)C=C1C	0.501µM*	-24.7%	0.82µM*	1.51µM*	0.398µM*	?
Cc1ccc(-n2ncc(C#N)c2N)cc1	-3.9%	.	4.9%	-3.4%	0.8%	.
CS(=O)(=O)c1ccccc1C(=O)Nc1ccc(-c2nc3ccccc3[nH]2)cc1	?	.	11.4%	13.5µM*	3.55µM*	.
COc1ccc(-c2nn(-c3ccccc3)cc2/C=N/Nc2ccc(Cl)c(C(=O)O)c2)cc1OC	1.8%	.	10.0%	13.5µM*	0.7%	.
Cc1nc2cc(NC(=O)c3ccco3)ccc2n1C	0.501µM*	.	2.31µM*	8.49µM*	0.316µM*	.
COc1ccccc1CNCC(=O)Nc1ccc(N2CCOCC2)cc1	-4.5%	?	1.1%	0.5%	-14.3%	1.7%
O=C(/C=C/c1ccccc1)Nc1ccc(CN2CCOCC2)cc1	18.3%	29.2%	17.0%	12µM*	?	0.8%
COc1cn(-c2ccccc2)nc1C(=O)Nc1ccc(C)cc1	?	.	-7.4%	8.49µM*	?	.
O=C(/C=C/c1ccc(Cl)cc1)NC(=S)Nc1ccc(CN2CCOCC2)cc1	-11.0%	.	?	0.4%	-2.4%	-1.5%
O=C(CCN1CCOCC1)N1CCCC(Nc2cccc(F)c2)C1 (centres undefined)	4.9%	.	-5.2%	3.1%	4.2%	.
Cc1ccc2nccc(C(=O)N3CCCC(Nc4ccc(C)c(C)c4)C3)c2c1 (centres undefined)	1.2%	.	-8.8%	1.0%	-2.0%	.
Cc1cccc2nc(CSc3ncccc3C(=O)O)cn12	-2.9%	3.2%	4.5%	26.9µM*	1.5%	0.1%
COc1cccc(NC(=O)COc2ccccc2C(N)=O)c1	2.82µM*	3.98µM*	7.94µM*	2.39µM*	2µM*	?
CC1C/C(=C/c2ccco2)C(=O)/C(=C/c2ccco2)C1 (centres undefined)	-0.8%	-2.4%	?	?	-1.2%	1.9%
O=C1/C(=C/N(C(=O)c2ccco2)c2ccc(Cl)cc2)Sc2ccccc21	?	14.1µM*	?	0.135µM*	?	-15.7%
O=C1C(=Cc2cccn2-c2ccc(O)cc2)C(=O)c2ccccc21	-1.1%	4.7%	0.9%	3.38µM*	0.3%	-3.0%
Cc1c(C(=O)N(C)c2cccc(C(F)(F)F)c2)sc2nc3n(c(=O)c12)CCCCC3	.	.	.	13.5µM*	.	.
NS(=O)(=O)c1ccc(NCC2COc3ccccc3O2)c([N+](=O)[O-])c1 (centres undefined)	-1.3%	11.2%	4.0%	-10.8%	21.0%	4.9%
COc1ccc(NC(=O)CSc2nc(N)c(C(=O)Nc3ccc(N(C)C)cc3)s2)cc1	?	-17.1%	?	1.35µM*	3.16µM*	-6.8%
Cc1cc(C)c2c(N)c(C(=O)c3ccccc3)oc2n1	.	-7.3%	.	23.9µM*	.	-2.4%
N#C/C(=C(\O)c1cc(Cl)sc1Cl)c1nc2ccccc2[nH]1	12.5%	.	-3.9%	-1.1%	1.8%	.
Cc1ccc(C2=CC(c3ccccc3C)n3c(nc4ccccc43)N2)cc1 (centres undefined)	.	.	.	6.01µM*	.	.
O=C(/C=C/c1ccc(Cl)c(Cl)c1)n1cccn1	1.5%	-5.2%	1.9%	2.69µM*	-1.2%	-13.4%
